The record followed here is ChEMBL document CHEMBL2218924, “A broad activity screen in support of a chemogenomic map for kinase signalling research and drug discovery” (Biochem J, 2013).

Molecules are shown by their SMILES.

The target in assay [1] is T1, cGMP-dependent protein kinase 1 (Homo sapiens) (UniProt Q13976).
T1 sequence (whole entry): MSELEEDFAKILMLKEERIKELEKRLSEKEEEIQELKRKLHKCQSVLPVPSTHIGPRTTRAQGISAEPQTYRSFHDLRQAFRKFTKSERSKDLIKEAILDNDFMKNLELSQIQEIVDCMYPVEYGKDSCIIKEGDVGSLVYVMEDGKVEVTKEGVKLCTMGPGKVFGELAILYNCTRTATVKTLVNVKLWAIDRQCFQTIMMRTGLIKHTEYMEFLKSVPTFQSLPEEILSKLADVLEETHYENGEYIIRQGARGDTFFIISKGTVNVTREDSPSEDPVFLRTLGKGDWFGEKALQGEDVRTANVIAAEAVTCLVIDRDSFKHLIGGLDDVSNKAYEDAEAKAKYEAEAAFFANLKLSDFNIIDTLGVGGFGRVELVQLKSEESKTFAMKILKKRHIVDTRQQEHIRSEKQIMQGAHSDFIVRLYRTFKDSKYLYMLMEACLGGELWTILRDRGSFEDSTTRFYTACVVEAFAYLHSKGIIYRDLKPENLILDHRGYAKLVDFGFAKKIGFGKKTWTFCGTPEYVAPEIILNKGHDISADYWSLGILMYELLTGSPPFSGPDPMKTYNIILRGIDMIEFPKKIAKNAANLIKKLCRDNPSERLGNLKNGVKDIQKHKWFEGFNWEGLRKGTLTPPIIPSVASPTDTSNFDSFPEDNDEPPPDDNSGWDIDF
Particulars: at 1 µM.

For assay [2], the target named is T1, cGMP-dependent protein kinase 1 (Homo sapiens). Particulars: at 10 µM.
The target is the same in assay [3]. Particulars: at 1 µM. The source holds these as a separate data set.
The target is the same in assay [4]. Particulars: at 10 µM. This is another data set of the same source.
Assay [5] addresses T2, MAP kinase-activated protein kinase 5 (Homo sapiens) (UniProt Q8IW41).
T2 sequence (whole entry): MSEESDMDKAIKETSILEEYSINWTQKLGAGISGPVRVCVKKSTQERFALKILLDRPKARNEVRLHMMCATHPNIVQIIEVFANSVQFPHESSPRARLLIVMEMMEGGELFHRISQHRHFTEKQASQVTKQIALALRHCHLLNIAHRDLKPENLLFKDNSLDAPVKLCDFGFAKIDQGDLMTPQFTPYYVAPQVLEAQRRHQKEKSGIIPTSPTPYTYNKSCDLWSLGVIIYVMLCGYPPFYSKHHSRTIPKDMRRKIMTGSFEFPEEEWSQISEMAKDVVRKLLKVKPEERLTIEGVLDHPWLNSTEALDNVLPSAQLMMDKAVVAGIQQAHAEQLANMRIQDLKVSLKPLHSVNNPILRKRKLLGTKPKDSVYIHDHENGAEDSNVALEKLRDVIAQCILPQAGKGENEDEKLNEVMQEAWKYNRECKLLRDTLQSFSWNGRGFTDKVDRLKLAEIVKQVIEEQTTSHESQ
Particulars: at 1 µM.

In assay [6] the target is T2, MAP kinase-activated protein kinase 5 (Homo sapiens). Particulars: at 10 µM.
In assay [7] the target is Serine/threonine-protein kinase N2 (Homo sapiens) (UniProt Q16513). Particulars: at 1 µM.
For assay [8] the target is unchanged. Particulars: at 10 µM.
Assay [9] addresses Tyrosine-protein kinase FRK (Homo sapiens) (UniProt P42685). Particulars: at 1 µM.
The target is the same in assay [10]. Particulars: at 10 µM.
Assay [11] concerns the target T3, Phosphorylase b kinase gamma catalytic chain, liver/testis isoform (Homo sapiens) (UniProt P15735).
T3 sequence (whole entry): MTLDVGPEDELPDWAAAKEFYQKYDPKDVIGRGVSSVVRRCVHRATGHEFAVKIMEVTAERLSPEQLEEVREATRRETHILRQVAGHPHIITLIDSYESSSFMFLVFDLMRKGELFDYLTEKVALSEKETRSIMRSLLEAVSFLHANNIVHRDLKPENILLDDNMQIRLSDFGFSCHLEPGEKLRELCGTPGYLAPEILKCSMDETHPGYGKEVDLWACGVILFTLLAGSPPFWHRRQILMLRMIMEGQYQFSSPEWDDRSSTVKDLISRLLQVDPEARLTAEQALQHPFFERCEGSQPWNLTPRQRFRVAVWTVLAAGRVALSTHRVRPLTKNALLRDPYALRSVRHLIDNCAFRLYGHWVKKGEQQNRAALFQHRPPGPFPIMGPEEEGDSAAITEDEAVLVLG
Particulars: at 1 µM.

Assay [12] addresses T3, Phosphorylase b kinase gamma catalytic chain, liver/testis isoform (Homo sapiens). Particulars: at 10 µM.
Assay [13] deals with Serine/threonine-protein kinase pim-1 (Homo sapiens) (UniProt P11309). Particulars: at 1 µM.
For assay [14] the target is unchanged. Particulars: at 10 µM.
The target in assay [15] is Serine/threonine-protein kinase pim-2 (Homo sapiens) (UniProt Q9P1W9). Particulars: at 1 µM.
The target is the same in assay [16]. Particulars: at 10 µM.
Assay [17] has as its target Serine/threonine-protein kinase pim-3 (Homo sapiens) (UniProt Q86V86). Particulars: at 1 µM.
Assay [18] has the same target. Particulars: at 10 µM.
In assay [19] the target is Serine/threonine-protein kinase PLK1 (Homo sapiens) (UniProt P53350). Particulars: at 1 µM.
For assay [20] the target is unchanged. Particulars: at 10 µM.

Tyrosine-protein kinase FRK (Homo sapiens), sequence (P42685 whole entry): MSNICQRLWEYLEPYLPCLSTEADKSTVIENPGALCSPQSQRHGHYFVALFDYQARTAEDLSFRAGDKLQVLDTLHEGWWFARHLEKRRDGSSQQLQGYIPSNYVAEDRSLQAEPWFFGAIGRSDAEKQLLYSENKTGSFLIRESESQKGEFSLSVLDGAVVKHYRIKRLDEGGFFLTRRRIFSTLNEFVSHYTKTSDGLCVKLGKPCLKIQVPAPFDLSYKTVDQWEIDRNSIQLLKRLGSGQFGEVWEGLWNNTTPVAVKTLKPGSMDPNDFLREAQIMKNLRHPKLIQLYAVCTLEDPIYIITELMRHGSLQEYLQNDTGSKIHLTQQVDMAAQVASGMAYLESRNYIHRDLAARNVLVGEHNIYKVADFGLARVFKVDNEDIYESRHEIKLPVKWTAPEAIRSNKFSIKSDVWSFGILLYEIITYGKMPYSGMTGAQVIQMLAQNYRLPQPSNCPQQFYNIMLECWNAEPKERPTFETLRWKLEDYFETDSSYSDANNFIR
Serine/threonine-protein kinase pim-2 (Homo sapiens), sequence (Q9P1W9 whole entry, looked up): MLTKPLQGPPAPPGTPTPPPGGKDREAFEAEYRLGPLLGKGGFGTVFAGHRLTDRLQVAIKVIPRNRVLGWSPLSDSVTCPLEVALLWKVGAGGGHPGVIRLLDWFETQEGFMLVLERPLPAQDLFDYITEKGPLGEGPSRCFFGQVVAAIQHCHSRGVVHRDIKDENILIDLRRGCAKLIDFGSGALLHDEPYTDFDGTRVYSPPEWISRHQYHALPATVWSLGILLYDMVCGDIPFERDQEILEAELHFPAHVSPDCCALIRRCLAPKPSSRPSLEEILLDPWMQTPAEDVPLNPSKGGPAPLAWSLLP
Serine/threonine-protein kinase PLK1 (Homo sapiens), sequence (P53350 whole entry): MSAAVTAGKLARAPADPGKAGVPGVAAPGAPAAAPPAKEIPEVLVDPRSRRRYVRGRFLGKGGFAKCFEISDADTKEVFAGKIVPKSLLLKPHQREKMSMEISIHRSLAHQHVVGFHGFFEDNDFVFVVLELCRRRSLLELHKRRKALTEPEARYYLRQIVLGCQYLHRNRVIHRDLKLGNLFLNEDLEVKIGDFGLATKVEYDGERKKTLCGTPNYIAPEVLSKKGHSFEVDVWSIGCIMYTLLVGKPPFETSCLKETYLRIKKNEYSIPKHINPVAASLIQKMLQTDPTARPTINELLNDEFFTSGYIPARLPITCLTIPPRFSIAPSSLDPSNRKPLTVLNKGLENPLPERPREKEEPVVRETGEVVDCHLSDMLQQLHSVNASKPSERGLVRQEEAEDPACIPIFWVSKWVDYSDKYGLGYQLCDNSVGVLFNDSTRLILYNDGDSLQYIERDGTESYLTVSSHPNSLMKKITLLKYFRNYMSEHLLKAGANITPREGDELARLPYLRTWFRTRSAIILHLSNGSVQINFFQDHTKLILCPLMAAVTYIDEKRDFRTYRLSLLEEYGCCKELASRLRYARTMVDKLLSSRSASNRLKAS
Serine/threonine-protein kinase N2 (Homo sapiens), sequence (Q16513 whole entry, looked up): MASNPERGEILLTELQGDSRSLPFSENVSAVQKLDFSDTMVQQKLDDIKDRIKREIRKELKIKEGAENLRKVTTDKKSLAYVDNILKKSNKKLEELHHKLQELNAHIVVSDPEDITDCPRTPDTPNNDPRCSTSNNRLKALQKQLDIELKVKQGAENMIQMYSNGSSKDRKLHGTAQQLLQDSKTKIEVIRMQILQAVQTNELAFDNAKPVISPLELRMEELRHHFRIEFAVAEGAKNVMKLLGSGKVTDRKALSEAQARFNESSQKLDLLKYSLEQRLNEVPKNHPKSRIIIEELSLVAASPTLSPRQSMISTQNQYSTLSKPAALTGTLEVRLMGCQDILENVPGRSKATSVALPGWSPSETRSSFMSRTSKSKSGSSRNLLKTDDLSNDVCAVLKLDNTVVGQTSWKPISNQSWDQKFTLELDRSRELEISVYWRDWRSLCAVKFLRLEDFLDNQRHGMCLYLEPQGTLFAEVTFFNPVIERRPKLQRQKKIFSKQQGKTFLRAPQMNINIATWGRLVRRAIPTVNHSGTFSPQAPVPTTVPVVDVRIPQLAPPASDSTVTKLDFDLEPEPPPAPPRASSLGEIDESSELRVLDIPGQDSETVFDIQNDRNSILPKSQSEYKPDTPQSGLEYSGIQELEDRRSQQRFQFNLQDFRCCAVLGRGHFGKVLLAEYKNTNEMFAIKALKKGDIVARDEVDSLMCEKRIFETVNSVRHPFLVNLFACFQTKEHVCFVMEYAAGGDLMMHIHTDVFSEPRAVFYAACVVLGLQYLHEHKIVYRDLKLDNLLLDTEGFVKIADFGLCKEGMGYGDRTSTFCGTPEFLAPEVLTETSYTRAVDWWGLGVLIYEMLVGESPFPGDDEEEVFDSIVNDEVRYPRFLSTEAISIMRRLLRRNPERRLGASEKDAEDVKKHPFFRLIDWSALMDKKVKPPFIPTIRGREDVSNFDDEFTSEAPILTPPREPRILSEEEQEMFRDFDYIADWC
Serine/threonine-protein kinase pim-1 (Homo sapiens), sequence (P11309 whole entry, looked up): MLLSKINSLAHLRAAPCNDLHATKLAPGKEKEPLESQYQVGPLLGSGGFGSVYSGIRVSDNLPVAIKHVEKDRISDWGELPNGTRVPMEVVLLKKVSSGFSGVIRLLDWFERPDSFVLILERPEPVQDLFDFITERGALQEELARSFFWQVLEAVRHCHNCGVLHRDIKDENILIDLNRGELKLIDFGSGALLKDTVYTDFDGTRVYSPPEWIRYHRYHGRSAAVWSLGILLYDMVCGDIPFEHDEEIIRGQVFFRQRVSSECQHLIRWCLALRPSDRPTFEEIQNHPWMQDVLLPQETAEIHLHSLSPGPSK

For the molecule `Cc1nc(-c2ccccc2)c(-c2ccncc2)o1`, the residual activity in assay [1] came to 93%; in [2], 80%; in assay [3], 115%; in assay [4], 90%; in [5] it was 110%; in assay [6], 115%. Also, the residual activity was found to be 99% in assay [7]; 76% in assay [8]; 1% in [9]; 2% in [10]; 109% in [11]; 95% in assay [12]. The residual activity was 78% in [13]; 60% in assay [14]; 121% in assay [15]; 117% in assay [16]; 93% in [17]; 99% in [18]. The results for the residual activity in assay [19] and in assay [20] were 92% and 93%, respectively.

Regarding `COc1cc2ncnc(Nc3ccc(O)c(Br)c3)c2cc1OC`, the residual activity came to 94% in assay [1]; 76% in [2]; 70% in [3]; 47% in assay [4]; 77% in [5]; 70% in assay [6]. In addition, the residual activity in assay [7] is 87%; in assay [8], 61%; in assay [9], 35%; in [10], 5%; in assay [11], 97%; in assay [12] it was 94%. Also, the residual activity in assay [13] came out at 66%; in assay [14], 29%; in [15], 78%; in assay [16] it was 66%; in assay [17], 87%; in assay [18], 70%. Also, the figures for the residual activity in assay [19] and in assay [20] were 64% and 54%, respectively.

As for `O=[N+]([O-])c1ccc(-c2nc(-c3ccc(F)cc3)c(-c3ccncc3)[nH]2)cc1`, the residual activity in assay [1] turned out to be 98%; in assay [2] it was 103%; in assay [3] it was 105%; in assay [4] it was 92%; in assay [5], 112%; in [6], 107%. Moreover, the residual activity was 119% in [7]; 93% in assay [8]; 57% in [9]; 60% in assay [10]; 98% in assay [11]; 91% in assay [12]. The residual activity came to 99% in assay [13]; 85% in assay [14]; 127% in [15]; 139% in [16]; 86% in assay [17]; 95% in [18]. Besides, the figures for the residual activity in [19] and in assay [20] were 88% and 80%, respectively.

As for `Cc1cccc(-c2[nH]c(C(C)(C)C)nc2-c2ccc3c(c2)OCO3)n1`, the residual activity worked out at 92% in [5]; 77% in [6]; 92% in assay [10]; 103% in [17]; 97% in assay [18]; 80% in assay [19]. Further, in assay [20], the residual activity was found to be 75%.

For `CN(C)c1ccc(/C=C2\C(=O)Nc3ccccc32)cc1`, the residual activity worked out at 121% in assay [1]; 115% in [2]; 65% in assay [3]; 84% in [4]; 113% in assay [5]; 65% in assay [6]. The residual activity worked out at 113% in assay [7]; 120% in [8]; 97% in [9]; 76% in [10]; 98% in assay [11]; 85% in [12]. Also, the residual activity was found to be 77% in assay [13]; 93% in assay [14]; 92% in [15]; 112% in assay [16]; 106% in assay [17]; 91% in assay [18]. Besides, the residual activity in assay [19] amounted to 88%; in assay [20], 76%.

Take `CN(C)CCCn1cc(C2=C(c3c[nH]c4ccccc34)C(=O)NC2=O)c2ccccc21`: the residual activity stood at 60% in assay [1]; 14% in [2]; 34% in assay [3]; 6% in assay [4]; 125% in assay [5]; 107% in assay [6]. Also, the residual activity in assay [7] came out at 23%; in assay [8], 6%; in assay [10], 84%; in assay [11] it was 88%; in assay [12], 63%; in assay [15], 15%. The residual activity in [16] stood at 4%; in [17], 22%; in assay [18] it was 5%; in [19] it was 114%; in assay [20] it was 84%.

Turning to `CO[C@@H]1[C@H](N(C)C(=O)c2ccccc2)C[C@H]2O[C@]1(C)n1c3ccccc3c3c4c(c5c6ccccc6n2c5c31)C(=O)NC4`, the residual activity in assay [1] was 8%; in assay [2], 4%; in assay [3], 4%; in assay [4], 3%; in [5], 102%; in assay [6], 57%. The residual activity in assay [7] was 2%; in [8], 1%; in assay [9], 33%; in assay [10], 23%; in assay [11], 44%; in assay [12], 29%. For the same molecule, the residual activity in [13] was determined as 33%; in [14] it was 16%; in assay [15] it was 80%; in [16], 94%; in [17] it was 93%; in [18], 88%. Further, the residual activity in [20] stood at 61%.
